Results published in the supplement of paper PMC12350171.
Structures can show the parent of a compound that is named as a salt. Values without a mark were called inactive.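 Rule for the calls: active = AUC significantly below DMSO controls by Student t-fit with adjusted P under 0.01; inactive = not significantly reduced.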

These molecules were tested on Haemophilus parainfluenzae (assay: growth AUC normalised to DMSO control (fraction of control); higher = less growth inhibition, active = hit call of the paper). Details: 20 µM.
In short: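 Pathogens were passaged twice under anaerobic conditions, then inoculated into pre-reduced mGAM plates at a starting OD578 of 0.01, with compound at 20 μM and 1% DMSO, and sealed with breathable membranes. For Haemophilus parainfluenzae, the medium was supplemented with hemin and NAD. OD578 was read every hour for 24 h in three biological replicates. Growth-curve AUC was calculated by the trapezoidal rule up to the exponential-to-stationary transition and normalised to DMSO controls on the same plate.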
CN(Cc1cc(Br)cc(Br)c1N)C1CCCCC1 [Bromhexine hydrochloride] was tested, and the “growth AUC normalised to DMSO control” value was 1.04.
C[C@]12CCC(=O)C=C1CC[C@@H]1[C@@H]2[C@@H](O)C[C@@]2(C)[C@H]1CC[C@]2(O)C(=O)CO [Hydrocortisone] was tested, and the “growth AUC normalised to DMSO control” value was 0.936.
In the case of CN1CCN(CCCN2c3ccccc3Sc3ccc(C(F)(F)F)cc32)CC1 [Trifluoperazine dihydrochloride], the “growth AUC normalised to DMSO control” value is reported as 0.927.
With Cc1cc(CC(=O)O)n(C)c1C(=O)c1ccc(Cl)cc1 [Zomepirac sodium salt] the “growth AUC normalised to DMSO control” value was 0.993.
With CCN(CC)CCNc1ccc(CO)c2sc3ccccc3c(=O)c12 [Hycanthone] the “growth AUC normalised to DMSO control” value was 0.986.
With NC1CCN(c2nc3c(cc2F)c(=O)c(C(=O)O)cn3-c2ccc(F)cc2F)C1 (stereo unspecified) [Tosufloxacin hydrochloride] the “growth AUC normalised to DMSO control” value was 0.0424 (active).
For COc1ccc(CC2c3cc(OC)c(OC)cc3CC[N+]2(C)CCC(=O)OCCCCCOC(=O)CC[N+]2(C)CCc3cc(OC)c(OC)cc3C2Cc2ccc(OC)c(OC)c2)cc1OC (stereo unspecified) [Atracurium besylate], the “growth AUC normalised to DMSO control” value was 1.06.
With Clc1ccc(COC(Cn2ccnc2)c2ccc(Cl)cc2Cl)cc1 (stereo unspecified) [Econazole nitrate] the “growth AUC normalised to DMSO control” value was 1.09.
O=C(O)c1cc(/N=N/c2ccc(S(=O)(=O)Nc3ccccn3)cc2)ccc1O [Sulfasalazine] was tested, and the “growth AUC normalised to DMSO control” value was 1.04.
CN1CCN2c3ncccc3Cc3ccccc3C2C1 (stereo unspecified) [Mirtazapine] was tested, and the “growth AUC normalised to DMSO control” value was 1.49.
For CC(CNC1CCCCC1)OC(=O)c1ccccc1 (stereo unspecified) [Hexylcaine hydrochloride], the “growth AUC normalised to DMSO control” value was 0.995.
